Measured potencies and affinities stand elsewhere. Inconclusive results are not listed. The source made the active and inactive calls. The rule behind the calls is not given here.

Test [1] can be described thus: IGROV1 cell killing – plate reader, dry powder samples, PAX8 inhibitor project, dose response (AID 743043).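 Note: more negative means fewer viable cells or more cytotoxicity.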
Test [2] can be described thus: toxicity toward immortalized ovarian surface epithelium – cell-based, plate reader, dry powder samples, cytotoxicity control for PAX8 inhibitor project, dose response (AID 743045).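 Note: more negative values mean more cell killing.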

On to `O=C(N1CCCCC1)[C@@]1(CCS(=O)(=O)c2ccccc2)N=C(c2ccc(OCCCO)cc2)O[C@H]1c1ccccc1`, for which the call in test [1] and in test [2] was inactive.

The values are drawn from PubChem BioAssay.
